# Assay results: PubChem BioAssay (EPA / NIEHS)
# “And” between values parts separate entries of the source, which are not always exact repeats. Equal values may be shown once. Results filed as inconclusive are left out. Some structures have more than one record in an assay (separate samples or runs), and their calls can disagree. The source made the active and inactive calls. How the source made its calls, unless noted: active means hit-call score of the fitted dose curve at least 0.9, where 1 is the maximum; inactive means score below 0.9.
# Target: human Vitamin D Receptor (VDR), VDR (gene 7421) (UniProt P11473)
# Experiment: ATG_VDR_TRANS: Attagene TRANS-FACTORIAL HepG2 Assay for human Vitamin D Receptor (VDR) (AID 2283022; active means hit-call score of the fitted dose curve at least 0.9, where 1 is the maximum)
# Conditions: not given
# Procedure, shortened: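 Multiplexed TRANS reporter in HepG2; 24 h treatment; reporter mRNA by RT-PCR plus capillary electrophoresis; upregulation scored relative to DMSO.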
# Sequence of human Vitamin D Receptor (VDR), VDR (gene 7421) (P11473 whole entry, looked up): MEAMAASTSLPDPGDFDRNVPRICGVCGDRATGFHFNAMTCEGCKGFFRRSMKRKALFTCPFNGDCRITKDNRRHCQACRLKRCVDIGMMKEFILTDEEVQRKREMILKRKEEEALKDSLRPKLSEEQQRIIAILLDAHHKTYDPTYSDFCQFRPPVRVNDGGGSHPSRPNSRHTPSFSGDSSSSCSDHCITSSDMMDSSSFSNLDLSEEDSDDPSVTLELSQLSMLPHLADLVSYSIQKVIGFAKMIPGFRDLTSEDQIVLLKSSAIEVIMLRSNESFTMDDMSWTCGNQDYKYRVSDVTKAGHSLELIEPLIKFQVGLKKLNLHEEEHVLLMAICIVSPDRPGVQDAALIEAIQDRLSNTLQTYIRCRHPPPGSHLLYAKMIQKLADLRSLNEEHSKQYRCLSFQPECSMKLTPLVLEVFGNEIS
row,SMILES,outcome
1,OCC(O)CC(F)(F)C(F)(F)C(F)(F)C(F)(F)F (stereo not drawn),inactive
2,FC(F)(F)C(F)(F)C(F)(F)C(F)(F)C(F)(F)C(F)(F)C(F)(F)CCI,inactive
3,OCC(F)(F)C(F)(F)C(F)(F)C(F)(F)C(F)(F)C(F)(F)CO,inactive
4,O=C(O)CCC(F)(F)C(F)(F)C(F)(F)C(F)(F)C(F)(F)C(F)(F)C(F)(F)F,inactive
5,COC(F)(C(F)F)C(F)(F)F (stereo not drawn),inactive
6,CCOC(=O)CC(=O)C(F)(F)C(F)(F)F,inactive
7,OC(O)C(F)(F)C(F)(F)F,inactive
8,OCCCC(F)(F)C(F)(F)C(F)(F)C(F)(F)C(F)(F)C(F)(F)C(F)(F)C(F)(F)F,inactive
9,CO[Si](C)(CCC(F)(F)C(F)(F)C(F)(F)C(F)(F)C(F)(F)C(F)(F)F)OC,inactive
10,C=CC(=O)OCCC(F)(F)C(F)(F)C(F)(F)C(F)(F)F,inactive
11,NCC(F)(F)C(F)(F)C(F)(F)C(F)(F)C(F)(F)C(F)(F)C(F)(F)C(F)(F)F,inactive
12,OCC(F)(F)C(F)(F)C(F)(F)CO,inactive
13,NC(=O)C(F)(F)C(F)(F)C(F)(F)F,inactive
14,O=S(=O)(OCC(F)(F)F)C(F)(F)C(F)(F)C(F)(F)C(F)(F)F,inactive
15,OCCCCC(F)(F)C(F)(F)C(F)(F)C(F)(F)F,inactive
16,O=C(O)CCC(F)(F)C(F)(F)C(F)(F)F,inactive
17,O=C(O)C(F)(F)OC(F)(F)C(F)(F)OC(F)(F)C(F)(F)OC(F)(F)F,inactive
18,C[Si](Cl)(Cl)CCC(F)(F)C(F)(F)C(F)(F)C(F)(F)C(F)(F)C(F)(F)F,inactive

# Read-out: not listed separately
# Experiment: BSK_3C_SRB: Viability Assessment in the BioMAP Diversity Plus: 3C Assay (AID 2283023);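 further: cells read 24 h after compound dosing; fitted both ways against DMSO so a hit may be signal rise or drop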
# Conditions: primary human endothelial cells (HUVEC)
# Procedure, shortened: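 Overt cytotoxicity is gauged in parallel confluent HUVEC cultures by SRB total-protein staining at the time of biomarker measurement, 24 h after dosing. Gain or loss of signal is fitted versus DMSO.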
SMILES,AC50,outcome
CCN=C1C=CC(=C(c2ccc(N(CC)CC)cc2)c2ccc(N(CC)CC)cc2)c2ccccc21,1.6 µM (active) and 1.67 µM (active),–
OCC(O)CC(F)(F)C(F)(F)C(F)(F)C(F)(F)F (stereo not drawn),–,inactive
C=CC(=O)OCC(F)(F)C(F)(F)C(F)(F)COC(=O)C=C,41.1 µM (active) and 40.3 µM (active),–
FC(F)(F)C(F)(F)C(F)(F)C(F)(F)C(F)(F)C(F)(F)C(F)(F)CCI,–,inactive
CC(C)(C)c1cc(CCC(=O)NCCCCCCNC(=O)CCc2cc(C(C)(C)C)c(O)c(C(C)(C)C)c2)cc(C(C)(C)C)c1O,–,inactive
OCC(F)(F)C(F)(F)C(F)(F)C(F)(F)C(F)(F)C(F)(F)CO,–,inactive
O=C(c1ccccc1)c1ccc(O)cc1O,–,inactive
Cc1cc(C)c(O)c(C(C)(C)C)c1,30.1 µM (active),–
Cc1cnccn1,–,inactive
O=C=Nc1cccc2c(N=C=O)cccc12,–,inactive
O=C(O)CCC(F)(F)C(F)(F)C(F)(F)C(F)(F)C(F)(F)C(F)(F)C(F)(F)F,–,inactive
COC(F)(C(F)F)C(F)(F)F (stereo not drawn),–,inactive
CCOC(=O)CC(=O)C(F)(F)C(F)(F)F,–,inactive
OC(O)C(F)(F)C(F)(F)F,–,inactive
OCCCC(F)(F)C(F)(F)C(F)(F)C(F)(F)C(F)(F)C(F)(F)C(F)(F)C(F)(F)F,10.5 µM (active) and 28.4 µM (active),–
CO[Si](C)(CCC(F)(F)C(F)(F)C(F)(F)C(F)(F)C(F)(F)C(F)(F)F)OC,–,inactive

SMILES,AC50,outcome
O=C=NCc1cccc(CN=C=O)c1,–,inactive
Nc1cc([N+](=O)[O-])cc(Cl)c1O,–,inactive
C=CC(=O)OCCC(F)(F)C(F)(F)C(F)(F)C(F)(F)F,–,inactive
NCC(F)(F)C(F)(F)C(F)(F)C(F)(F)C(F)(F)C(F)(F)C(F)(F)C(F)(F)F,–,inactive
OCC(F)(F)C(F)(F)C(F)(F)CO,–,inactive
O=S(=O)(O)CCC(F)(F)C(F)(F)C(F)(F)C(F)(F)C(F)(F)C(F)(F)C(F)(F)C(F)(F)F,25.6 µM (active),inactive
O=C1c2c(O)ccc(Nc3ccc(CCO)cc3)c2C(=O)c2c([N+](=O)[O-])ccc(O)c21,–,inactive
CCOC(C=C(C)CCC=C(C)C)OCC,31.2 µM (active),–
NC(=O)C(F)(F)C(F)(F)C(F)(F)F,–,inactive
CCN(CC)c1ccc2c(c1)Oc1cc(N(CC)CC)ccc1C21OC(=O)c2ccccc21,5.74 µM (active),–
O=S(=O)(OCC(F)(F)F)C(F)(F)C(F)(F)C(F)(F)C(F)(F)F,–,inactive
OCCCCC(F)(F)C(F)(F)C(F)(F)C(F)(F)F,–,inactive
O=C(O)CCC(F)(F)C(F)(F)C(F)(F)F,–,inactive
O=C(O)C(F)(F)OC(F)(F)C(F)(F)OC(F)(F)C(F)(F)OC(F)(F)F,–,inactive
C[Si](Cl)(Cl)CCC(F)(F)C(F)(F)C(F)(F)C(F)(F)C(F)(F)C(F)(F)F,–,inactive

# Read-out: Matrix Metallopeptidase 1 (MMP1), MMP1 (gene 4312)
# Experiment: BSK_BE3C_MMP1: BioMAP Diversity Plus: BE3C Assay for Matrix Metallopeptidase 1 (MMP1) Biomarker Activity (AID 2283024)
# Conditions: primary human bronchial epithelial cells; actives raise or lower the signal
# Procedure, shortened: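 ELISA read-out of MMP1 in human lung bronchial epithelial primary cultures, 24 h post-dose; bidirectional curve fit vs DMSO baseline, gain or loss of signal scored.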
SMILES,AC50,outcome
CCN=C1C=CC(=C(c2ccc(N(CC)CC)cc2)c2ccc(N(CC)CC)cc2)c2ccccc21,3.21 µM (active),inactive
OCC(O)CC(F)(F)C(F)(F)C(F)(F)C(F)(F)F (stereo not drawn),–,inactive
C=CC(=O)OCC(F)(F)C(F)(F)C(F)(F)COC(=O)C=C,21.8 µM (active),inactive
FC(F)(F)C(F)(F)C(F)(F)C(F)(F)C(F)(F)C(F)(F)C(F)(F)CCI,–,inactive
CC(C)(C)c1cc(CCC(=O)NCCCCCCNC(=O)CCc2cc(C(C)(C)C)c(O)c(C(C)(C)C)c2)cc(C(C)(C)C)c1O,–,inactive
OCC(F)(F)C(F)(F)C(F)(F)C(F)(F)C(F)(F)C(F)(F)CO,–,inactive
O=C(c1ccccc1)c1ccc(O)cc1O,–,inactive
Cc1cc(C)c(O)c(C(C)(C)C)c1,29 µM (active),–
Cc1cnccn1,–,inactive
O=C=Nc1cccc2c(N=C=O)cccc12,–,inactive
O=C(O)CCC(F)(F)C(F)(F)C(F)(F)C(F)(F)C(F)(F)C(F)(F)C(F)(F)F,3.33 µM (active) and 3.8 µM (active),–
COC(F)(C(F)F)C(F)(F)F (stereo not drawn),–,inactive
CCOC(=O)CC(=O)C(F)(F)C(F)(F)F,–,inactive
OC(O)C(F)(F)C(F)(F)F,–,inactive
OCCCC(F)(F)C(F)(F)C(F)(F)C(F)(F)C(F)(F)C(F)(F)C(F)(F)C(F)(F)F,7.11 µM (active) and 55.2 µM (active),–
CO[Si](C)(CCC(F)(F)C(F)(F)C(F)(F)C(F)(F)C(F)(F)C(F)(F)F)OC,–,inactive

SMILES,AC50,outcome
O=C=NCc1cccc(CN=C=O)c1,–,inactive
Nc1cc([N+](=O)[O-])cc(Cl)c1O,–,inactive
C=CC(=O)OCCC(F)(F)C(F)(F)C(F)(F)C(F)(F)F,–,inactive
NCC(F)(F)C(F)(F)C(F)(F)C(F)(F)C(F)(F)C(F)(F)C(F)(F)C(F)(F)F,–,inactive
OCC(F)(F)C(F)(F)C(F)(F)CO,–,inactive
O=S(=O)(O)CCC(F)(F)C(F)(F)C(F)(F)C(F)(F)C(F)(F)C(F)(F)C(F)(F)C(F)(F)F,11.1 µM (active) and 15.4 µM (active),–
O=C1c2c(O)ccc(Nc3ccc(CCO)cc3)c2C(=O)c2c([N+](=O)[O-])ccc(O)c21,2.47 µM (active),–
CCOC(C=C(C)CCC=C(C)C)OCC,–,inactive
NC(=O)C(F)(F)C(F)(F)C(F)(F)F,–,inactive
CCN(CC)c1ccc2c(c1)Oc1cc(N(CC)CC)ccc1C21OC(=O)c2ccccc21,–,inactive
O=S(=O)(OCC(F)(F)F)C(F)(F)C(F)(F)C(F)(F)C(F)(F)F,–,inactive
OCCCCC(F)(F)C(F)(F)C(F)(F)C(F)(F)F,–,inactive
O=C(O)CCC(F)(F)C(F)(F)C(F)(F)F,–,inactive
O=C(O)C(F)(F)OC(F)(F)C(F)(F)OC(F)(F)C(F)(F)OC(F)(F)F,2.78 µM (active) and 3.97 µM (active) and 11.8 µM (active),–
C[Si](Cl)(Cl)CCC(F)(F)C(F)(F)C(F)(F)C(F)(F)C(F)(F)C(F)(F)F,–,inactive
